Test results as given in PubChem BioAssay (EPA / NIEHS).
Records with an inconclusive call do not appear. Some structures have more than one record in an assay (separate samples or runs), and their calls can disagree. Activity calls are given as the source filed them. The calls were made as follows: active = hit-call score of the fitted dose curve at least 0.9, where 1 is the maximum; inconclusive = response in the unintended direction; inactive = score below 0.9.

Columns and labels:
[1] = ATG_XTT_Cytotoxicity: Cytotoxicity Assessment in the Attagene TRANS-FACTORIAL HepG2 Assay (AID 2283584);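 as to AC50: XTT signal for cell number as viability in transfected HepG2 cells; cells exposed to compound for 24 h before reading; active means loss of viability signal versus DMSO baseline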
Method in brief: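 Transfect HepG2 with GAL4-UAS reporter units, dose compound, incubate 24 h, then measure viable cell number by XTT. Fit concentration response against DMSO baseline.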

[2] = TOX21_p53_BLA_p2_viability: Viability Assessment in the Tox21 HCT-116 p53 Agonism Beta-lactamase Assay, Phase 2 (AID 2283591);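 also: compound exposure lasted 16 h at 37 °C; actives lower the ATP signal meaning cytotoxicity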
Method in brief: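 HCT-116 p53-bla cells (4000/well) rested 5 h at 37C, then received compounds in DMSO (217-fold dilution) for 16 h at 37C, 5% CO2. After the CCF4 read, CellTiter-Glo was added; ATP luminescence was read after 30 min at room temperature.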

[3] = target: Cellular tumor antigen p53 (Homo sapiens) (UniProt P04637); experiment: TOX21_p53_BLA_p2_ratio: Tox21 HCT-116 p53 Agonism Beta-lactamase Assay, Ratio, Phase 2 (AID 2283592)
Method in brief: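 Cleaved-to-uncleaved substrate ratio (460 vs 530 nm) measured in HCT116 cells with an inducible beta-lactamase reporter linked to p53 activity. Compounds incubated 16 h at 37C before 2 h room-temperature CCF4-AM loading.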

[4] = target: Cellular tumor antigen p53 (Homo sapiens) (UniProt P04637); experiment: TOX21_p53_BLA_p3_ratio: Tox21 HCT-116 p53 Agonism Beta-lactamase Assay, Ratio, Phase 3 (AID 2283596)
Method in brief: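 Cells were seeded at 4000/well, rested 5 h at 37C, then dosed with DMSO compound solutions (217-fold dilution) for 16 h. CCF4-AM substrate was loaded for 2 h at room temperature, and the 460/530 nm emission ratio was fitted for gain of signal versus DMSO.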

[5] = target: Cellular tumor antigen p53 (Homo sapiens) (UniProt P04637); experiment: TOX21_p53_BLA_p4_ratio: Tox21 HCT-116 p53 Agonism Beta-lactamase Assay, Ratio, Phase 4 (AID 2283601)
Method in brief: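 HCT116 cells carrying an inducible beta-lactamase reporter were plated at 4000 cells/well, rested 5 h, then exposed to compounds in DMSO (217-fold dilution) for 16 h at 37C. CCF4-AM substrate was loaded 2 h at room temperature; 460/530 nm emission ratio scored gain-of-signal versus DMSO.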

[6] = TOX21_p53_BLA_p3_viability: Viability Assessment in the Tox21 HCT-116 p53 Agonism Beta-lactamase Assay, Phase 3 (AID 2283593);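 also: cells exposed to compound for 16 h before reading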
Method in brief: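 HCT-116 cells (4000/well) rested 5 h at 37C, then got DMSO compounds by pin tool (217-fold dilution) for 16 h at 37C, 5% CO2. After the bla read, CellTiter-Glo was added and luminescence read at 30 min, room temperature.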

[7] = TOX21_p53_BLA_p5_viability: Viability Assessment in the Tox21 HCT-116 p53 Agonism Beta-lactamase Assay, Phase 5 (AID 2283600)
Method in brief: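 Viability is taken from cellular ATP content, measured by luciferase luminescence in the same wells after the beta-lactamase ratio read. Cells are seeded at 4000 per well and exposed to DMSO-dissolved compounds, diluted 217-fold, for 16 h.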

[8] = TOX21_p53_BLA_p4_viability: Viability Assessment in the Tox21 HCT-116 p53 Agonism Beta-lactamase Assay, Phase 4 (AID 2283597);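 also: hits lower the luminescence signal meaning cytotoxicity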
Method in brief: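 Viability is taken as cellular ATP: after 16 h compound exposure of HCT116 cells and a 2 h room-temperature CCF4-AM substrate step, CellTiter-Glo reagent is added and luminescence is measured 30 min later.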

[9] = target: Cellular tumor antigen p53 (Homo sapiens) (UniProt P04637); experiment: TOX21_p53_BLA_p5_ratio: Tox21 HCT-116 p53 Agonism Beta-lactamase Assay, Ratio, Phase 5 (AID 2283599)
Method in brief: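 HCT-116 cells carrying a p53-inducible beta-lactamase reporter were seeded at 4000 cells/well and dosed after 5 h with compound in DMSO (217-fold dilution). After 16 h at 37C, CCF4-AM substrate was added for 2 h, and the 460/530 nm emission ratio was scored as gain-of-signal versus DMSO.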

Measured: AC50

Cellular tumor antigen p53 (Homo sapiens), sequence (P04637 whole entry, looked up): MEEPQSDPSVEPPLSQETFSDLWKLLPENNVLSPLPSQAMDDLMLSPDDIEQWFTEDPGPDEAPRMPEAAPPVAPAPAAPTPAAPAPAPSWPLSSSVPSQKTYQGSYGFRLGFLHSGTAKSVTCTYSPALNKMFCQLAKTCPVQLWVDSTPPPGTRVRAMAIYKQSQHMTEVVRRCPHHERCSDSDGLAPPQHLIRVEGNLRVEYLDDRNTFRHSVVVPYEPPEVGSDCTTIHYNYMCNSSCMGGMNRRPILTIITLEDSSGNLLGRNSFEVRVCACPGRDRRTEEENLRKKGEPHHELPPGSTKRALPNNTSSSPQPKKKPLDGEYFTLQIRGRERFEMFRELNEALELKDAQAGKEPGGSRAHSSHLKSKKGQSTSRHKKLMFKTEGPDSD

Fc1c(F)c(F)c(Br)c(F)c1F
inactive: [1] | [2] | [3] | [4] | [5]

CCCCCC=CCC(=O)OC
inactive: [1] | [2] | [6] | [7]

C=CC[N+](C)(C)CC=C
inactive: [1] | [3] | [6] | [4] | [8] | [9] | [7] | [5]

CC1CCC(C(C)CS)CC1S (stereo not drawn)
active: [1] 152000 nM
inactive: [3] | [6] | [4] | [8] | [9] | [7] | [5]

c1ccc2[nH]ccc2c1
inactive: [1] | [3] | [4] | [8] | [9] | [7] | [5]

CCCCCC(=O)OCCc1ccccc1
inactive: [1] | [3] | [6] | [4] | [8] | [7]

COc1ccc(NC(=O)CC(C)=O)cc1
inactive: [1] | [3] | [4] | [8] | [9] | [7] | [5]

CC1(C)C(=O)N(Br)C(=O)N1Cl
inactive: [1] | [3] | [6] | [8] | [9]

C=C(C)[C@@H]1CCC2=CC(=O)C[C@@H](C)[C@]2(C)C1
inactive: [1] | [3] | [4] | [9] | [7] | [5]

NCCOCCO
inactive: [1] | [3] | [6] | [9] | [5]

CCC(=O)/C=C/C1C(C)=CCCC1(C)C (stereo not drawn)
inactive: [1] | [3] | [6] | [4] | [9] | [5]

CO[Si](CCCn1c(=O)n(CCC[Si](OC)(OC)OC)c(=O)n(CCC[Si](OC)(OC)OC)c1=O)(OC)OC
inactive: [1] | [3] | [6] | [5]

CCCCCCCCCCCCSC
inactive: [1] | [3] | [6] | [8] | [9] | [7] | [5]

COc1ccc(Cl)cc1C
inactive: [1] | [3] | [4] | [9]

CC(=O)OCCC(C)CC(C)(C)C (stereo not drawn)
inactive: [1] | [3] | [4] | [8] | [9] | [7] | [5]

COC(=O)c1ccc(C)cc1
active: [4] 0.353 nM | [5] 0.134 nM
inactive: [1] | [3] | [6] | [4] | [8] | [9] | [7] | [5]

O=Cc1ccc(Cl)c([N+](=O)[O-])c1
inactive: [1] | [3] | [4] | [8] | [9] | [5]

CCC(C)(O)CCC=C(C)C (stereo not drawn)
inactive: [1] | [3] | [4] | [8] | [9] | [7] | [5]

Cc1ccc2ccccc2n1
inactive: [1] | [3] | [6] | [4] | [9] | [7] | [5]

Cc1ccc(C=O)s1
inactive: [1] | [3] | [6] | [9] | [7] | [5]

CCCCCCCCCCCCN(CCCCCCCCCCCC)CCCCCCCCCCCC
inactive: [1] | [3] | [4] | [8]

CCCCCC(CO)CCC (stereo not drawn)
inactive: [1] | [3] | [4] | [8] | [9] | [7] | [5]

COc1ccc(O)cc1
inactive: [1] | [3] | [6] | [8] | [9] | [7] | [5]

OCCN1CCNCC1
active: [6] 82800 nM
inactive: [1] | [3] | [4] | [8] | [9] | [7] | [5]

Clc1ccc(Cl)c(Cl)c1Cl
active: [5] 0.436 nM
inactive: [1] | [3] | [4] | [8] | [9] | [7]

O=C(O)C[C@H](O)C[C@H](O)/C=C/c1c(C2CC2)nc2ccccc2c1-c1ccc(F)cc1
inactive: [1] | [3] | [4] | [9] | [7] | [5]

C/C=C(\C)C(=O)OCc1ccccc1
inactive: [1] | [3] | [6] | [8] | [7] | [5]

Cc1ncc([N+](=O)[O-])n1C
inactive: [1] | [3] | [4] | [8] | [7] | [5]

CC(C)(N)CO
inactive: [1] | [3] | [4] | [8] | [9] | [7] | [5]
